# D2 ag-1 = HTS Assay for Allosteric Agonists of the Human D2 Dopamine Receptor: Primary Screen for Agonists; D(2) dopamine receptor (Homo sapiens), P14416; HEK293 T-REx D2 cells, calcium flux agonist mode; activation, % at 2 µM; 0.53% of 340,000 active; AID 485358, 2010;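 active = activation over 3 SD above normal in the single-dose calcium agonist read, cut at about 30% in these data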
# Target sequence (P14416 whole entry, looked up): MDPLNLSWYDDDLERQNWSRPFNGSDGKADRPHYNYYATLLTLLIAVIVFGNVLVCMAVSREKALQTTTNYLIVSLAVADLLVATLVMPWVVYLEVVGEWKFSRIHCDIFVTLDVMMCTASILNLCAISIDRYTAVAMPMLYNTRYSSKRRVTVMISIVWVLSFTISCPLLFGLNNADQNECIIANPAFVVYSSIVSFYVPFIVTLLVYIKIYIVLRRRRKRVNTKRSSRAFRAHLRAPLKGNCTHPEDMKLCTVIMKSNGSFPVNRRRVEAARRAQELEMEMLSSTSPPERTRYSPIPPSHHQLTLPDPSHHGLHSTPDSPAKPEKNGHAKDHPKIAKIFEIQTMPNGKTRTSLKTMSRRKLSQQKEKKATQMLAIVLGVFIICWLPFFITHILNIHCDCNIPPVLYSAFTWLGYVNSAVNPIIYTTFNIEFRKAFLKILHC
#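 Agonism scored from kinetic calcium signal (1 read/sec, 180 s) following compound pin transfer, after a 10 s baseline. Cells: HEK293 Trex line expressing inducible D2 receptor coupled to calcium, dye-loaded after overnight culture at 30 C.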
# D2 PAM-1 = HTS Assay for Positive Allosteric Modulators of the Human D2 Dopamine Receptor: Primary Screen for Potentiators; D(2) dopamine receptor (Homo sapiens), P14416; HEK293 T-REx D2, calcium flux, EC20 dopamine potentiation; potentiation, % at 10 µM; 0.34% of 340,000 active;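 active = potentiation over 3 SD above the plate norm, cut at about 30% in these data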
#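 Cells plated with tetracycline inducer and held overnight at 30 C; calcium dye loaded 30–90 min at room temperature; baseline taken, compound added and read 180 s; EC20 dopamine then added and read 180 s.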
# D2 PAM-2 = Beta-Arrestin HTS for Positive Allosteric Modulators of the Human D2 Dopamine Receptor: Potentiators; DiscoveRx D2 beta-arrestin cells, luminescence, 90 min; 100% = 57 uM dopamine signal; potentiation, % (no concentration beside the values); 0.23% of 360,000 active; AID 624464, 2012; in the data active = potentiation above about 50%
#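 PathHunter beta-arrestin assay in DiscoveRx D2 cells. Compounds were added with an EC20 of dopamine (50 nM final) for 90 min at 37 deg C. Luminescence was read 1 h after detection reagent, with 57 uM dopamine as the EC100 control.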
# D2 antag = HTS Assay for Allosteric Antagonists of the Human D2 Dopamine Receptor: Primary Screen for Antagonists | D(2) dopamine receptor (Homo sapiens), P14416 | HEK293 TREx D2 cells, calcium flux, dopamine EC80 | inhibition, % at 10 µM | 2% of 340,000 active; in the data active = inhibition above about 30%; inactive = below that, where a call was filed
#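 Compounds are added to dye-loaded, induced HEK293 T-REx cells coupled to calcium release via D2; after a 3 min kinetic read an EC80 dopamine stimulus is given and fluorescence is recorded for 3 more min.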
# D2 ag-2 = Beta-Arrestin HTS for Positive Allosteric Modulators of the Human D2 Dopamine Receptor: Agonists. 0.084% of 360,000 active. DiscoveRx PathHunter D2 beta-arrestin, luminescence, 90 min; 100% = 57 uM dopamine signal. D(2) dopamine receptor (Homo sapiens), P14416. activation, % (concentration not given with the values). AID 624465, 2012; in the data active = activation above about 40%
#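 Agonist mode: compounds alone added to overnight-plated D2 PathHunter cells for 90 min at 37 C, with 57 uM final dopamine (EC100) defining full response. Beta-arrestin recruitment detected by chemiluminescent reagent, read after 1 h at ambient temperature.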
# Hits are given with their value; n = inactive; u = inconclusive; x = no result shown. Only some compounds are listed: those with a hit (about 2.4% of all), similar ones and a draw of the others.
SMILES,D2 ag-1,D2 PAM-1,D2 PAM-2,D2 antag,D2 ag-2
COc1ccc2[nH]c3c(=O)n4c(nc3c2c1)SCC4,n,n,n,n,n
Cn1c(=O)c2[nH]c(N3CCCCC3)nc2n(C)c1=O,n,n,n,n,n
O=C(N/N=C/c1ccccc1O)C1CC(=O)N(c2ccc(Cl)cc2)C1 (stereo not drawn),n,n,n,35.2,n
Cc1onc(-c2ccccc2Cl)c1C(=O)NCCCN1CCOCC1,n,n,n,n,n
Cc1ccc(S(=O)(=O)N(C)C)cc1NC(=O)Nc1ccccc1,n,n,n,84.4,n
COc1ccc(/C=C/C(=O)O/N=C(\N)c2cccnc2)cc1OC,n,n,n,n,n
Cc1ccc(SCC(=O)Nc2ccc(C(=O)Nc3ccc(O)cc3)cc2)cc1,n,n,n,71.8,n
Cc1cccc(C(=O)NC2CCN(CC(=O)NCc3ccccc3F)CC2)c1,n,n,n,42,n
CC(C)[C@H](NC(=O)c1ccco1)C(=O)NC12CC3CC(CC(C3)C1)C2,n,n,n,n,n
Oc1ccc2ccccc2c1C=Nc1ccccc1-c1nc2ccccc2[nH]1,n,n,53,41,n
Cc1[nH]n(-c2ccccc2)c(=O)c1/C=N/NC(=O)c1ccccc1F,n,n,n,n,n
CNC(=O)c1c(NC(=O)c2ccc(S(=O)(=O)N3CCCCC3)cc2)sc2c1CCC2,n,x,x,x,x
COc1cc(NS(=O)(=O)c2cn(C)cn2)cc(OC)c1,n,n,n,n,n
COC(=O)c1c(NC(=O)CN2CCN(c3ccccc3OC)CC2)c2c(C)cccc2n1C,52,n,x,n,x
CC(=O)Nc1ccc(S(=O)(=O)N2CCN(Cc3csc(C)n3)CC2)cc1,n,n,53,n,n
CC12CN(Cc3ccccc3)CC(C)(CN(Cc3ccccc3)C1)C2=O,n,n,n,n,n
Cc1cccc(CCN2C(Nc3ccccc3)=NC[C@@H]2CC(C)C)c1,59.5,n,n,69.9,n
COc1ccc(Br)cc1S(=O)(=O)n1c([N+](=O)[O-])cnc1C,n,n,n,34.0,n
CCC/C=C/c1ccc(CN2C(C(C)C)C(=O)N(Cc3cn(Cc4ccco4)nn3)CCS2(=O)=O)cc1 (stereo not drawn),x,x,x,x,n
c1ccc(COc2cccc(CN3CCN(c4ccccn4)CC3)c2)cc1,n,n,u,n,47.9
Cc1cc(=O)oc2c3c(cc(OCC(=O)N[C@@H](Cc4ccccc4)C(=O)O)c12)OC(C)(C)CC3,n,n,n,n,n
CCOC(=O)C1C(=O)NC(c2ccccc2)=NC1c1cccc(Br)c1 (stereo not drawn),n,n,n,55.2,n
CCOC(=O)c1c(C)oc2c1cc(NS(=O)(=O)c1ccc(C)cc1)c1ccccc12,n,n,x,x,x
O=C(CC1SC(N2CCOCC2)=NC1=O)Nc1cc([N+](=O)[O-])ccc1Cl (stereo not drawn),n,n,n,54.4,n
N#C/C(=C\c1coc2ccc(O)cc2c1=O)C(=O)Nc1nc2ccccc2s1,59,n,n,n,n
SMILES,D2 ag-1,D2 PAM-1,D2 PAM-2,D2 antag,D2 ag-2
COC(=O)c1sccc1-n1cccc1C(=O)C(=O)N1CCOCC1,n,n,n,n,n
COc1cc(CO)ccc1Oc1nnnn1-c1ccc(C(N)=O)cc1,n,n,n,31.1,n
CCC(C)(C)NC(=O)c1ccc2c(c1)N(CC(=O)NC1CCCC1)C(=O)C(C)(C)O2,n,n,n,62,n
C#CC(C)OCC1CNC(=S)O1 (stereo not drawn),x,x,n,x,n
Cc1c(NC(=O)c2cccc(NC(=O)Cc3ccc(Cl)cc3)c2)c(=O)n(-c2ccccc2)n1C,n,n,n,32.7,n
CC(O)(c1cccc(F)c1)c1nc(-c2cnc3ccccc3c2)cs1 (stereo not drawn),x,x,65.2,x,147.7
Cc1ccc(CSCCNC(=O)c2ccc(C)cc2)cc1,n,n,n,31.9,n

# Screening data as filed in PubChem.
